# Screening data (PubChem)
# Only some compounds are listed: those with a hit (about 9.1% of all), similar ones and a draw of the others.
# M1 antagonist: antagonists of rat M1 muscarinic receptor | Muscarinic acetylcholine receptor M1 (Rattus norvegicus), P08482 | CHO-M1 cells, Fluo-4 calcium, ACh EC80 antagonist mode; stronger effect = lower value | B-score at 10 µM | 64,000 tested, 3.4% active | AID 628, 2007;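 active = calcium fluorescence response, raw or row-and-column corrected B-score, differing from the plate sample mean either way at a set confidence level, mostly lower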
# Target sequence (P08482 whole entry, looked up): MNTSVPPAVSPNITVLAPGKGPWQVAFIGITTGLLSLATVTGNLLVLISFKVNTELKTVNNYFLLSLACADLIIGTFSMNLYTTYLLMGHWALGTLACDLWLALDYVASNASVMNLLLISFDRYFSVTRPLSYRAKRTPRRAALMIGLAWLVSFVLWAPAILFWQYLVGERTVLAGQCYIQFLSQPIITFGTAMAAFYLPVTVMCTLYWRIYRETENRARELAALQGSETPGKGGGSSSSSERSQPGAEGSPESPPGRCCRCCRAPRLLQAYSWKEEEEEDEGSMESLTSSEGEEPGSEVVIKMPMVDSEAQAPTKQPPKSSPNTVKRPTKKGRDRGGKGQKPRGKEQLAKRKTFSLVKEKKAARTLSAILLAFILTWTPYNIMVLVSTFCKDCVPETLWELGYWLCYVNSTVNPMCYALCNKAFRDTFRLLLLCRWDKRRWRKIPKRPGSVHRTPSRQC
# D1 mod: D1 CRE-luciferase signal change, two-sided – cell-based, HEK293 D1, dopamine EC30, D1 allosteric modulator project, primary screen; D(1A) dopamine receptor (Homo sapiens), P21728; dopamine EC30 potentiation; actives deviate in either direction; B-score at 10 µM; 58,000 tested, 5.9% active; AID 641, 2007;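 active = luminescence count or its row- and column-corrected plate score outside the 99.7% band of the plate's sample wells, on either side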
# Htt clearance: clearance of mutant huntingtin inclusions, primary screen, imaging, HeLa Exon1htt(103Q)mCFP, confocal imaging; aggregate imaging; zero = plate's median compound well; inhibition, % at 1.5 µM; 47,000 tested, 0.42% active;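 active = inhibition of aggregate fluorescence above about 70%, also judged a hit by eye on the cell image, limit read from the data, passing the limit was not always enough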;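 note: cells exposed to compound for three days before fixation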
# M1 ag: M1 muscarinic receptor agonists, primary screen, CHO-M1 cells, Fluo-4 calcium, agonist mode | Muscarinic acetylcholine receptor M1 | Fluo-4 calcium fluorescence; stronger effect = higher value | B-score at 10 µM | 64,000 tested, 3% active;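 active = fluorescence rise, raw or as B-score row- and column-corrected plate score, outside the 99.7% band of its plate's samples, either direction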
# M1 antag conf: rat M1 muscarinic receptor antagonists, confirmation, CHO cells, Fluo-4 calcium, duplicate | shares compounds with M1 antagonist | ACh EC80 antagonism; stronger effect = lower value | calcium response (max-min fluorescence) at 10 µM | 1,700 tested, 43% active;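 active = calcium response below the same-plate mean of wells given acetylcholine alone at its 80%-effect dose, minus 3 SD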
# mGluR4 antag: human mGluR4 response to M1 antagonist hits, M1 allosteric modulator project, cell-based, antagonist mode, secondary assay 1 | AID 678, 2007 | 1,700 tested, 0.9% active | CHO-mGluR4 calcium flux, Fluo-4 fluorescence, glutamate EC80; stronger effect = lower value | fluorescence response (max-min) at 10 µM | shares compounds with M1 antagonist;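 active = fluorescence response below the plate's average for near-maximal glutamate wells, less 3 SD of those wells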;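 note: raw unnormalized fluorescence span taken in the window right after glutamate addition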
# A number is an active result; - = inactive; . = no result given.
SMILES,M1 antagonist,D1 mod,Htt clearance,M1 ag,M1 antag conf,mGluR4 antag
Cc1ccc(N2C(=O)C(Cl)=C(Nc3c(C)n(C)n(-c4ccccc4)c3=O)C2=O)cc1,-5.71,-,-,-,133,-
CCCn1c(C)cc(C(=O)CSc2nnc3n(CCC)c(=O)c4ccccc4n23)c1C,-,-,.,-,.,.
CCOC(=O)CN(C(=O)CSc1nnc(-c2ccncc2)n1CCCN(C)C)c1ccccc1,-1.4,-,.,-,-,-
c1coc(-c2nn3c(Cn4nnc5ccccc54)nnc3s2)c1,-,-,-,-,.,.
CCOC(=O)N1CCN(C(=O)C2CCN(Cc3nc(-c4ccccc4C)oc3C)CC2)CC1,-3,-,.,-,-,-
COC(=O)c1ccccc1NC(=O)CN(C)S(=O)(=O)c1ccc(OC)c(C)c1,-,-,.,-,.,.
Cc1ccc(C(=O)N2CCN(C3c4cccc5cccc(c45)C3NS(=O)(=O)c3ccccc3)CC2)cc1 (configuration not stated),.,.,-,.,.,.
CCC(=O)Nc1ccc(NC(=O)CN2CCCC(C)C2)c(Cl)c1 (configuration not stated),-2.81,-,.,-,-,-
O=C(c1cc2nc3c(c(C(F)(F)F)n2n1)CCc1ccccc1-3)N1CCN2CCCC2C1 (configuration not stated),-3.1,-,.,-,343,-
CC(=O)N1CCc2cc(S(=O)(=O)NC(CC(C)C)C(=O)Nc3ccc4c(c3)OCCO4)ccc21 (configuration not stated),-,-,.,-,.,.
CCCn1nnnc1SCC(=O)c1ccc2c(c1)OCCO2,-,-,-,-,.,.
CCn1c(SCC(=O)Nc2oc(-c3ccccc3)c(-c3ccccc3)c2C#N)nnc1-c1cc(OC)cc(OC)c1,.,.,-,.,.,.
CC(CCN(C)C)OC(=O)c1ccc(C(C)c2ccccc2)o1 (configuration not stated),-4.38,-3.22,.,-,349,-
Nn1c(SCc2nc3ccccn3c2Br)nnc1-c1cccnc1,-,-,.,-,.,.
COc1ccc(-c2[nH]ncc2-c2cnn(-c3ccccc3)c2)c(O)c1,-3.3,-,-,-,-,-
O=C(c1ccc(CSCc2ccccc2F)o1)N1CCN(c2ccc(N3CCOCC3)nn2)CC1,-1.72,-,.,-,498,-
COc1ccc(CCNc2oc(COc3ccccc3Cl)nc2C#N)cc1OC,-,-,-,-,.,.
N=c1c2c(n(Cc3ccc(Cl)c(Cl)c3)c3c1CCC3)CCCC2,-2.45,-,-,-,433,-
CC(C)c1nc2oc3c(N4CCNCC4)ncnc3c2c2c1CCC2,-2.9,-,.,-,292,-
CCOC(=O)Nc1ccc2c(c1)N(C(=O)OCCN(C)C)c1ccccc1CC2,-3.3,-,.,-,294,-
CCOC(=O)N1CCN(C(=O)CSCc2nc(-c3ccccc3C)oc2C)CC1,-,-,-,-,.,.
CCCCC(=O)Nc1ccc(C(=O)N2CCCC(C(=O)OCC)C2)cc1 (configuration not stated),-,-,-,-,.,.
CCN(CC)c1ccc(C2C(C(=O)OCCOC(C)C)=C(C)NC3=C2C(=O)CCC3)cc1 (configuration not stated),-11.2,-,.,-,144,-
O=c1oc(-c2cccs2)nc2sc3c(c12)CCCCC3,-,-,-,-,.,.
CCn1c(SC(C)C(=O)OC)nnc1-c1c[nH]c2ccccc12 (configuration not stated),-,-,.,-,.,.
SMILES,M1 antagonist,D1 mod,Htt clearance,M1 ag,M1 antag conf,mGluR4 antag
COCCOC(=O)C1=C(C)NC2=C(C(=O)CCC2)C1c1ccc(N(C)C)cc1 (configuration not stated),-,-,-,-,.,.
O=C(Nc1ccc2c(c1)OCO2)c1cccc(F)c1,-,-,-,-,.,.
COc1ccc2cc3cc(C(=O)NCCN4CCN(Cc5ccccc5)CC4)oc3nc2c1,-2.2,-,-,-,486,-
CCc1nnc(NC(=O)CN2CCN(c3ccc(Cl)cc3)CC2)s1,.,.,-,.,.,.
COCCCn1c(SCC(=O)N(C)C)nnc1-c1ccccc1,-,-,.,-,.,.
COc1cc(OC)cc(C(=O)n2cnnc2N)c1,.,.,-,.,.,.
COC(=O)c1ccc(NC(=O)Cn2nc(-c3ccncc3)nc2SCC(=O)Nc2nccs2)cc1,.,.,-,.,.,.
Cc1ccc(C(=O)C2CCN(CC(=O)NC3CCCCC3)CC2)cc1,-4.63,-,-,-,545,-
CCc1nnc(NC(=O)CSc2nccn2-c2cc(C)cc(C)c2)s1,-,-,.,-,.,.
CSc1nc(SCC(N)=O)c2c3c(sc2n1)CN(C)CC3,-5.1,.,-,-,361,-
CN(C)c1ccc(C2C3=C(CCCC3=O)OC3=C2C(=O)CCC3)cc1,-10.2,-,-,-,400,-
O=C(CC(c1ccccc1O)N1CCCCC1)N1CCCCC1 (configuration not stated),-17,-,-,-,84,-
CCOc1cc(C)c(S(=O)(=O)Nc2ccc(Cl)cn2)cc1C,-,-,.,-,.,.
CC(C)Cn1c(SCC(=O)N2CCN(S(=O)(=O)c3ccccc3)CC2)nc2ccccc21,-2.59,-,-,-,348,-
C=CCn1c(SCn2nnc3ccccc3c2=O)nnc1C1CCCCC1,-,-,.,-,.,.
CSc1nc(NCc2ccco2)c2c3c(sc2n1)CN(C)CC3,-2.8,-4,-,-,-,-
CCCn1c(SCC(=O)N2c3ccc(F)cc3CCC2C)nnc1-c1ccccn1 (configuration not stated),.,.,-,.,.,.
CCc1ccc(CNc2ccc3c(c2)ncn3C)cc1,-2.7,-,.,-,-,-
CCOC(=O)c1c(N)sc(C(=O)N2CCCCC2)c1C,.,.,-,.,.,.
CC(C)CC(=O)N1CCN(C(=O)c2cccc(F)c2)CC1,-2.2,-,-,-,-,-
CS(=O)(=O)N1CCN(Cc2ccccc2C(F)(F)F)CC1,-,-,-,-,.,.
O=c1[nH]c(=O)n(Cc2ccccc2)c2c1CCC2,-,-,.,-,.,.
OCCNc1nc(N2CCCC2)nc(N2CCCC2)n1,.,.,-,.,.,.
CCC(O)CNc1nc(SC)nc2sc3c(c12)CCN(C)C3 (configuration not stated),-4.3,.,.,-,154,-
O=C(NCc1cccc(C(F)(F)F)c1)C1CC(c2c(Cl)cccc2Cl)=NO1 (configuration not stated),.,.,-,.,.,.
COc1cc(-c2c(C#N)c(N)nc(SCc3ccncc3)c2C#N)cc(OC)c1OC,-,-,.,-,.,.
CSc1nc2ccccc2n1C(=O)NC1CCCCC1,-4.33,-,-,-,-,-
CCCC(C)NC1=NCCCCC1 (configuration not stated),.,.,-,.,.,.
Oc1ccc(N2CCN(C(c3ccccn3)c3nnnn3C3CCCC3)CC2)cc1 (configuration not stated),.,.,-,.,.,.
Cc1ccc(S(=O)(=O)C(C#N)c2nc3ccccc3nc2N2CCCCC2)cc1 (configuration not stated),-,-,.,-,.,.
